Screening results: PubChem BioAssay, National Center for Advancing Translational Sciences (NCATS)
Only some compounds are listed: those with a hit (about 19% of all), similar ones and a draw of the others.
ASM inhibitor = blocks human secretory acid sphingomyelinase; placental ASM, HMU-PC fluorogenic substrate, 60 min; Potency, µM (titrated, usually from 57.5 µM), inactives show at the top dose activity change, negative = inhibition, actives largely listed as inhibitors; 0.006% of 340,000 active; AID 504937; also: potency is read from the fitted curve at half-maximal effect
Target sequence (P17405 47-631 limits assumed): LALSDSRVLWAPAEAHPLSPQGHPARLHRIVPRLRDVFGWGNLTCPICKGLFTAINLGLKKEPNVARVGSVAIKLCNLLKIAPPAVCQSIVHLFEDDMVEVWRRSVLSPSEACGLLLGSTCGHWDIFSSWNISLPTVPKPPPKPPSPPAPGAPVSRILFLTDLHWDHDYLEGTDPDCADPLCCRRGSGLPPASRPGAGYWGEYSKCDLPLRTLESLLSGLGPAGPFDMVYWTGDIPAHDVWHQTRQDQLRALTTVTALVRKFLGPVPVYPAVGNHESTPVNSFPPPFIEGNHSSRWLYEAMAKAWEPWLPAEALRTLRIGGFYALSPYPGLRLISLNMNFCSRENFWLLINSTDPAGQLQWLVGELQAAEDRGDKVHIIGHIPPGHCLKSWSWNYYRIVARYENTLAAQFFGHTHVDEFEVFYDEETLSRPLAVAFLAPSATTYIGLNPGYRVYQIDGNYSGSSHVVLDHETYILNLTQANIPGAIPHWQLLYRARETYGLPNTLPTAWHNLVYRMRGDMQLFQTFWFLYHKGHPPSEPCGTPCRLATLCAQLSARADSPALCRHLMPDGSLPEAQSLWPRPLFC
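qHTS format. ASM enzyme prepared from human placenta hydrolyses the fluorogenic substrate HMU-PC0 (9 uM final) over 60 min at 37 °C after a 10 min compound preincubation.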
IL1B secr inh = inhibitors of inflammasome signaling (IL-1 beta secretion); THP-1 LPS/ATP IL-1B secretion, AlphaLISA, 16 h; stronger effect = lower value; 4.7% of 360,000 active; activity change, % at 57.5 µM; in the data active = activity change below about -50%; inconclusive = mostly about -30% to -49%; also: % is scaled to controls: 0 for no effect and ±100 for the full control effect
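Secreted IL-1B measured by AlphaLISA bead assay after 16 h compound exposure of THP-1 cells; compounds (final up to 57.5 uM) added 1 h before LPS (250 ng/mL) and ATP (1.25 mM) stimulation; lower signal means less secretion.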
TDP1 cell noCPT = qHTS for Inhibitors of human tyrosyl-DNA phosphodiesterase 1 (TDP1): qHTS in cells in absence of CPT | Potency, µM (top dose mostly 46.2 µM), for inactives: top-dose activity change, negative = growth inhibition, most hits filed as inhibitors | AID 686978, 2013 | DT40 Tdp1-/- hTDP1 cells, no CPT, ATP luminescence, 48 h | 15% of 420,000 active; also: potency is read from the fitted curve at half-maximal effect; % is scaled to controls: 0 for no effect and ±100 for the full control effect; nearly all actives have a fitted effect of over 55% in size
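Growth kinetics read by CellTiter-Glo luminescence after ≥48 hr at 37 °C. Cells: DT40 Tdp1-/- stably carrying human TDP1, 400 per well, compound exposure in the absence of CPT (DMSO vehicle).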
TGFb SMAD3 inh = blocks TGF-b signaling. HepG2 CAGA-GFP TGF-b/SMAD3 reporter, GFP fluorescence, 18 h; TGF-beta stimulated, 500 pg/mL final. Potency, µM (highest dose often 46.1 µM), for inactives: at the highest dose activity, negative = inhibition, most hits filed as inhibitors. 1.2% of 410,000 active; also: potency is read from the fitted curve at half-maximal effect; % is scaled to controls: 0 for no effect and ±100 for the full control effect; nearly all actives have a fitted effect of over 65% in size
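Inhibition of TGF-beta-driven CAGA-GFP reporter expression in HEPG2 cells is measured by cellular GFP fluorescence after 18 h stimulation with 500 pg/mL recombinant TGF-beta in 1% FBS medium at 37 degrees C.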
TDP1 cell CPT = growth inhibition of DT40 Tdp1-/-;hTDP1 cells with camptothecin (screen for TDP1 inhibitors). chicken DT40 Tdp1-/-;hTDP1 cells + 20 nM CPT, ATP luminescence, 48 h. Potency, µM (doses to about 46.2 µM), without a hit: top-dose activity change, negative = growth inhibition, hits mostly inhibitors. 12% of 420,000 active. AID 686979; also: potency is read from the fitted curve at half-maximal effect; % is scaled to controls: 0 for no effect and ±100 for the full control effect; nearly all actives have a fitted effect of over 55% in size
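Chicken DT40 Tdp1-/- cells complemented with human TDP1, 400 cells/well, exposed to compounds plus 20 nM camptothecin for at least 48 h at 37 C; viability read as ATP content by CellTiter-Glo luminescence.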
HepG2 viability = counter-screen for TGF-b inhibitors: cytotoxicity in HepG2 cells. HepG2 CAGA-GFP viability, ATP luminescence, 18 h. Potency, µM (highest dose often 46.1 µM), without a hit: at the top dose activity change, negative = cytotoxicity, most hits filed as cytotoxic. 0.76% of 410,000 active; also: potency is read from the fitted curve at half-maximal effect
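CellTiter-Glo luminescence gave cytotoxicity after 18 hours at 37 degrees C. The cells were HepG2 CAGA-GFP in 1% FBS DMEM, stimulated with 500 pg/mL TGF-beta after compound addition. %Activity was normalised to no-cell wells (complete cell-killing) and DMSO (no toxicity), and curves were fitted and classified.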
An asterisk follows results filed as active; ? = inconclusive; · = no result given; ! = not confirmed by another sample. Unless noted, calls follow the shape of the dose curve; as a rule, active = well fitted curve in the direction sought with a large enough effect; inconclusive = small, poorly fitted or top-dose-only effect, or another doubt; inactive = no such curve, though single readings can be large; an effect the other way counts as inactive or inconclusive.

SMILES	ASM inhibitor	IL1B secr inh	TDP1 cell noCPT	TGFb SMAD3 inh	TDP1 cell CPT	HepG2 viability
Cc1ccc(C)n1-c1nnc(N2CCCC(C(=O)Nc3ccccc3Br)C2)s1 (stereo unspecified)	·	·	?	·	?	-50%
COc1ccc(CCNC(=O)CCc2cc(OC)c(OC)c(OC)c2)cc1	3%	-1	-28%	5%	-21%	-17%
Cc1ccc2nc(-c3ccc(C)c(NC(=O)CSc4ccc(Cl)cc4)c3)oc2c1	·	·	?	4%	13µM*	-76%
O=C(Cc1cccs1)N(Cc1cccs1)C1(C(=O)NC2CCCC2)CCCCC1	-3%	-24	6.5µM*	0%	8.2µM*	-17%
CCOC(=O)N1CCN(C(=O)CSc2nnc(-c3cc(OC)ccc3OC)o2)CC1	2%	-1	21µM*	8%	15µM*	-10%
CC(=O)CCSc1ncnc2sc(-c3ccccc3)cc12	3%	-91*	?	?	?	-20%
Cc1c(Cl)cccc1NC(=O)CCS(=O)(=O)c1ccc2c(c1)CC(C)N2C(=O)C1CC1 (stereo unspecified)	·	·	4.1µM*	1%	5.2µM*	-3%
CCCCNC(=O)CSc1nc(-c2ccc(OC)cc2)cc(C(F)(F)F)n1	·	·	?	0%	?	0%
C#CCN1C(=O)C(O)(c2c(C)[nH]c3ccccc23)c2ccccc21 (stereo unspecified)	3%	42	3.3µM*	3%	4.6µM*	-10%
COc1ccccc1-n1c(=O)n(C)c2c(C(N)=O)nc(-c3cc(OC)c(OC)c(OC)c3)nc21	·	·	·	37%	·	-23%
CSc1cccc(NC(=O)C2CCCN(c3ncnc4c3nc3n4CCCCC3)C2)c1 (stereo unspecified)	-14%	7	15µM*	-1%	?	-4%
COc1ccc(OC)c(NC(=O)c2cccc3c2C(=O)N(C2CCCCC2)C3)c1	-3%	-7	16µM*!	-1%	?	-27%
COc1ccccc1NC(=O)c1nn(C)c2c1CS(=O)(=O)c1ccccc1-2	·	·	-18%	-1%	-22%	10%
CC(=O)Nc1cccc(NC(=O)c2ccccc2OCc2ccccc2)c1	0%	?	?	3%	?	-24%
CCc1ccccc1-n1c(SCC(=O)N2CCCC2)nnc1-c1ccccn1	-1%	-10	20µM*	-5%	?	10%
O=C(CN1CCN(Cc2ccc(Cl)cc2)C1=O)NCCCN1CCN(c2ccc(F)cc2)CC1	-1%	-70*	10µM*	1%	8.9µM*	-57%
Nc1cc(-c2ccc(OC(F)(F)F)cc2)nn1-c1ccc(Cl)c(Cl)c1	?	-65*	?	?	?	-103%
O=C(CN1CCN(Cc2ccccc2)CC1)Nc1cccc(Br)c1	1%	-6	?	4%	-29%	-13%
CCOC(=O)N1CCN(C(=O)CSc2nnc(-c3cccc(OC)c3)o2)CC1	-2%	5	23µM*	11%	16µM*	12%
CC(C)CCOP(=O)(c1ccccc1)c1ccccc1	2%	-23	?	-24%	?	9%
Cc1nnc(SCCn2c(N(C)Cc3ccccc3)nc3c2c(=O)n(C)c(=O)n3C)s1	-3%	7	11µM*	-6%	?	-13%
Cc1ccc(Nc2c(-c3cccs3)nc3nc(C)cc(C)n23)cc1	·	·	?	?	23µM*	-29%
COC(=O)c1[nH]c2ccccc2c1NC(=O)CN1CCN(Cc2ccc3c(c2)OCO3)CC1	2%	-16	?	27%	?	-30%
COc1ccccc1C1CC(c2ccc(C)cc2)Nc2ncnn21 (stereo unspecified)	1%	-17	18µM*	-8%	?	-14%
Cc1ccccc1/C=C/c1nc2ccccc2c(=O)n1Cc1ccccc1	0%	-3	-2%	2%	2%	-2%
SMILES	ASM inhibitor	IL1B secr inh	TDP1 cell noCPT	TGFb SMAD3 inh	TDP1 cell CPT	HepG2 viability
Clc1ccccc1-c1nnc2sc(-c3ccco3)nn12	-5%	0	-26%	4%	-6%	-20%
C=CCOC(=O)C1=C(C)OC(N)=C(C#N)C1c1ccoc1 (stereo unspecified)	6%	18	-1%	65%	4%	-3%
O=C(CCc1nc(-c2ccccc2)no1)N1CCCC1	0%	-2	-16%	0%	4%	-11%
COc1ccc(S(=O)(=O)N2CCCC2c2cccs2)cc1 (stereo unspecified)	1%	0	8.2µM*	?	5.8µM*	-21%
COc1ccc(N2CCN(C(=O)c3nn(C)c4c3CS(=O)(=O)c3ccccc3-4)CC2)cc1	-7%	18	?	2%	23µM*!	9%
CCN(CC)c1cc(C)c2cc(NC(=O)/C=C/c3ccccc3OC(C)C)ccc2n1	·	·	23µM*	?	?	-24%
N#CC1=C(SCC(=O)NCc2ccccc2)NC(=O)CC1c1ccco1 (stereo unspecified)	-2%	-19	23µM*	-4%	?	-4%
Cc1ccc(Cl)cc1N1CCN(C(=O)c2nn(C)c3c2CS(=O)(=O)c2ccccc2-3)CC1	·	·	12µM*	-18%	21µM*	-16%
CCN(CC)C(=O)C1=C(C)N(Cc2ccc(OC)cc2)C(=O)C(CC(=O)NCC2CCCCC2)C1 (stereo unspecified)	·	-12	21µM*	0%	?	4%
C[C@H]1CN([C@@H](C)CO)C(=O)c2cccc(NC(=O)C3CC3)c2O[C@H]1CN(C)S(=O)(=O)c1cccs1	2%	-18	-20%	15%	-15%	-5%
